Results filed as inconclusive are left out. Where a call stands in place of a potency, no number is given. Values without a mark were called inactive. The source made the active and inactive calls. Calls follow the shape of the dose curve; as a rule, active = well fitted curve in the direction sought with a large enough effect; inconclusive = small, poorly fitted or top-dose-only effect, or effect the other way; inactive = flat fitted curve, though single readings scatter.
Experiment: Total Fluorescence Confirmation Counterscreen for Inhibitors of the Interaction of Thyroid Hormone Receptor and Steroid Receptor Coregulator 2, Fluorescein Fluoroprobe
How it was run: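 Human TRbeta ligand-binding domain (0.6 uM) with 20 nM fluorescein-labelled SRC2 peptide, 1 uM T3, 5% DMSO, Tris pH not given; 5 hr ambient incubation. Total fluorescence (S + 2P, parallel plus perpendicular channels) flags fluorescent or light-absorbing compounds; % activity per concentration.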

Structure (SMILES) | Potency | total fluorescence change, positive = fluorescent
COc1cc(C(c2c(C)[nH][nH]c2=O)c2c(C)[nH][nH]c2=O)ccc1OC(=O)c1ccccc1OC | inactive | 
O=C(O)C1C2C=CC(O2)C1C(=O)Nc1ccc(S(=O)(=O)N2CCc3ccccc32)cc1 (configuration not stated) |  | 3.65% [at 11.6 µM]

Reference: PubChem BioAssay AID1571 (National Center for Advancing Translational Sciences (NCATS), 2009)
